# A selection follows.
# aSyn 5UTR act: Activators working through SNCA 5'UTR binding (MLPCN); AID 1814; 7.1% of 300,000 active; alpha-synuclein 5'UTR reporter, activators screen; activity score, % (tested at 7.5 µM), hits read low; in the data active = activity score below about -60%
# Hits are given with their value; - = inactive.
SMILES,aSyn 5UTR act
Cc1ccc2nc(NC(=O)C3CCCN(S(=O)(=O)c4cnc[nH]4)C3)sc2c1 (configuration not stated),-127.9
Cc1cc(O)c(C(=O)Nc2cccc(Cl)c2)c(=O)n1C,-104
CC(=O)c1c(C)[nH]c(C(=O)OCc2ccccc2)c1C,-145
CC(=O)NC12CC3CC(C1)CC(C(=O)OCC(=O)c1ccc4c(c1)OCCO4)(C3)C2,-134
c1ccn(-c2ccc(-c3ccn[nH]3)cc2)c1,-164
CCOc1ccc(/C=C/C(=O)C(C(N)=O)=C2SCCS2)cc1,-162
CCc1cccc(NC(=O)c2ccc3c(=O)n4c(nc3c2)CCCCC4)c1,-127
Cc1ccc(NC(=O)C2C3/C=C\CCCCC32)cc1C (configuration not stated),-115
CCCn1nnc(NC(=O)c2ccc(Br)cc2)n1,-137.1
Cc1ccc(-c2cc(N)n[nH]2)cc1,-73
Cn1c(NC(=O)/C=C/c2ccco2)cc(=O)n(C)c1=O,-62
CCS(=O)(=O)c1nnnn1-c1ccccc1S(C)(=O)=O,-173.6
COc1ccc(-c2nc3ccccc3o2)cc1OC,-82
CCOC(=O)c1ccc(OS(=O)(=O)c2ccccc2)c(OC)c1,-195
COc1cccc(NC(=O)c2cnsn2)c1,-97
O=C(Nc1nccs1)c1ccc(COc2ccccc2)o1,-113
COc1cccc2sc(NC(=O)c3ccc(Br)s3)nc12,-146
CCc1ccc(NC(=O)c2noc3c2CCCCC3)cc1,-182.4
O=C(Nc1ccccn1)c1ccc(C(=O)Nc2ccccn2)cc1,-104
Cc1cccc2c1cnn2C(=O)Nc1cc(F)ccc1F,-177.7
C(/C=C/c1ccco1)=N/N1CCN(c2ccccc2)CC1,-189
CC(C)N1CCC2(CC1)N=C(c1ccc3c(c1)OCO3)CC(c1cc(Cl)ccc1O)N2 (configuration not stated),-172.7
CCn1c2ccccc2c2nc3cc(OC)c(OC)cc3nc21,-78.5
Clc1ccccc1CN1CCN(/N=C/C=C\c2ccco2)CC1,-78
CCOc1ccc(C(=O)Nc2nnn(CC)n2)cc1,-86.0
SMILES,aSyn 5UTR act
CN1CCC(=NOc2ccc([N+](=O)[O-])cc2)CC1,-93.4
CN1CCN(c2ccc(NC(=O)c3ccc(Cl)cc3Cl)cc2)CC1,-135.7
O=C(NCC1CCCO1)c1sc2cc(Cl)ccc2c1Cl (configuration not stated),-124
COc1ccc(C(=O)Nc2nc3cc4c(cc3s2)OCO4)c(OC)c1,-97.7
COC(=O)c1ccccc1NC(=O)/C=C/c1ccco1,-68
COc1ccc(C(=O)N=c2sc3c(C)ccc(OC)c3n2C)cc1OC,-295
CNC(=O)c1c(Br)cnn1-c1ccc(C)cc1,-158
CSc1ccccc1NC(=S)Nc1cccc(C(F)(F)F)c1,-64
O=C(Nc1ccc(N2CCCCC2)cc1)c1ccccn1,-
COc1cc(CNc2ccc3[nH]c(=O)[nH]c3c2)ccc1OCc1cccc(C)c1,-84.2
CC(=O)c1cccc(NC(=O)C(=O)Nc2cccc3ccccc23)c1,-195.4
Cc1ccc(N2C(=O)c3ccccc3NC2C(C)Cc2ccc3c(c2)OCO3)cc1 (configuration not stated),-68
COc1cc2c(cc1OC)CN(c1ccc3ccccc3n1)CC2,-189.2
Cc1ccc2nc(SCn3nnc4ccccc4c3=O)[nH]c2c1,-139.4
Cc1cccc(/C(N)=N/OC(=O)CCCc2ccccc2)c1,-88.8
COc1ccc(NS(=O)(=O)c2cc(-c3cnc(C4CC4)o3)ccc2C)cc1,-
Cc1ccccc1C(=O)NCCCc1ccccc1,-84
Cc1ccc(NC(=S)C2=C(O)c3ccccc3N(C)S2(=O)=O)cc1,-100
O=C(Nc1ccn(Cc2ccccc2)n1)c1ccc2c(c1)OCO2,-170.6
COc1ccc(S(=O)(=O)Nc2ccccc2OC)cc1NC(=O)c1cc2ccccc2oc1=O,-158.9
CCc1ccc(OCCCCCn2ccnc2)cc1,-66
CC(=C/c1ccccc1)/C=C1/SC(N2CCOCC2)=NC1=O,-101.8
Clc1ccc(-c2nnc(-c3ccccc3)o2)cn1,-153.0
NNC(=O)c1oc2nc(-c3ccco3)cc(-c3ccco3)c2c1N,-62
Cc1cc(C)c(C)c(N=Nc2nc3ccccc3n2C)c1C,-75
SMILES,aSyn 5UTR act
COc1cccc(NC(=O)c2cnn(-c3ccccc3)c2C)c1,-91.2
CCOC(=O)c1ccc2nc(NC(=O)C(C)C)sc2c1,-112.6
O=[N+]([O-])c1nn(-c2ccc3c(c2)OCCO3)n(O)c1=NCc1ccccc1Cl,-95
Cc1[nH]c2ccccc2c1N=Nc1cccc(C(=O)O)c1,-96
CC1(C)CC(=O)c2cc(N=C/C(C(=O)c3ccccc3)=C(\O)c3ccccc3)c(=O)oc2C1,-72.3
FC(F)(F)c1ccc(N/N=C/c2cccnc2)nc1,-115.2
CC(C)(C)c1nnc(NC(=O)COc2ccc3c(c2)OCO3)s1,-81
CC(C)(C)c1ccc(OCc2ccc(C(=O)NCc3cccnc3)o2)cc1,-133
CC(C)(C)c1ccc(C(=O)O/N=C(\N)c2ccccn2)cc1,-
Cc1ccc2c(COC(=O)c3n[nH]c4ccccc34)cc(=O)oc2c1,-172.0
COc1cc(OC)cc(-c2nc(-c3cccs3)no2)c1,-139.3
CCNc1nnc(-c2ccc(C)cc2)o1,-80
Cc1occc1-c1nc(-c2ccncc2)no1,-77
Fc1ccc(-c2nnc(-c3ccc(Cl)cc3)o2)cc1,-194
CCN1C(=O)S/C(=C\c2ccc(N3CCOCC3)cc2C)C1=O,-148
O=C(COC(=O)Cn1cnc2ccccc21)Nc1ccc2c(c1)C(=O)c1ccccc1C2=O,-153
Nc1c(C(=O)NCc2ccco2)nnn1-c1ccccc1,-125
CC(/C=C1\SC(=Nc2cccnc2)NC1=O)=C\c1ccccc1,-113
CC(=O)O[C@H]1C(=O)[C@]2(C)[C@H]([C@H](OC(=O)c3ccccc3)[C@]3(O)C[C@H](OC(=O)[C@H](O)[C@@H](NC(=O)c4ccccc4)c4ccccc4)C(C)=C1C3(C)C)[C@]1(OC(C)=O)CO[C@@H]1C[C@@H]2O,-
CCOC(=O)c1c(C)[nH]c(C2=NNC(=Nc3cccc(Cl)c3)SC2)c1C,-73.7
CC1=NN(c2ccccc2)C(=O)/C1=C/c1c(O)n(-c2ccc(F)cc2)[nH]c1=O,-134
C/C(=N\NC(=O)c1c(Cl)c(C)nn1C)c1cccc(NC(=O)COc2ccc(Cl)cc2)c1,-100.1
Cc1ccc(NC(=O)c2ccc(C(C)(C)C)cc2)cc1[N+](=O)[O-],-159
C=CCNc1nc(C(=O)OCC(=O)c2ccc(OC)cc2OC)cs1,-81.6
CCN1CCN(C(=S)c2ccc(-c3ccccc3)cc2)CC1,-
O=C(/C=C/c1ccc2ccccc2c1)c1ccoc1,-123
Cc1ccc(C(=O)Nc2nccs2)s1,-87
CC(C)CCNC(=O)c1cc2c(=O)n3ccccc3nc2s1,-146
